High-throughput results from PubChem.
Most compounds without a hit are left out; they make up all but 17% or so of the library.
TDP1 cell CPT: DT40-hTDP1 cell growth loss with CPT. Potency, µM (series often up to 46.2 µM), hits mostly inhibitors. AID 686979. 420,000 compounds, 12% hits. chicken DT40 Tdp1-/-;hTDP1 cells + 20 nM CPT, ATP luminescence, 48 h; also: nearly all actives have a fitted effect of over 55% in size
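Chicken DT40 Tdp1-/- cells complemented with human TDP1, 400 cells/well, exposed to compounds plus 20 nM camptothecin for at least 48 h at 37 C; viability read as ATP content by CellTiter-Glo luminescence.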
TDP1 cell noCPT: qHTS for Inhibitors of human tyrosyl-DNA phosphodiesterase 1 (TDP1): qHTS in cells in absence of CPT; DT40 Tdp1-/- hTDP1 cells, no CPT, ATP luminescence, 48 h; Potency, µM (titrated, usually from 46.2 µM), actives largely listed as inhibitors; 420,000 compounds, 15% hits; also: nearly all actives have a fitted effect of over 55% in size
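Stably hTDP1-transfected Tdp1-null chicken DT40 cells were treated with library compounds minus camptothecin and grown for at least 48 hr at 37 °C, after which cellular ATP was quantified by luminescence.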
HT1080NT lethal: kills 2HG-producing HT-1080-NT fibrosarcoma cells | HT-1080-NT fibrosarcoma viability, CellTiter-Glo ATP luminescence, 48 h | Potency, µM (series often up to 46.1 µM), most hits filed as cytotoxic | 360,000 compounds, 1.6% hits | AID 686970;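 also: NT is the 2HG producing partner of a matched IDH1 knockdown line; nearly all actives have a fitted effect of over 55% in size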
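Viability by CellTiter-Glo luminescence after 48 h compound exposure at 37C of HT-1080-NT cells (750/well, RPMI, 5% FBS). % activity scaled between DMSO wells and medium-only wells, then curve-fitted and categorized by curve class.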
TGFb inhibitor: inhibitors of TGF-b signaling; AID 588855; 410,000 compounds, 1.2% hits; Potency, µM (highest dose often 46.1 µM), hits mostly inhibitors; HepG2 CAGA-GFP TGF-b/SMAD3 reporter, GFP fluorescence, 18 h; TGF-beta stimulated, 500 pg/mL final; also: nearly all actives have a fitted effect of over 65% in size
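TGF-beta reporter screen: HEPG2 CAGA-GFP, 1% FBS, 500 pg/mL TGF-beta final, 18 h; per-cell GFP summed per well; curves fitted and categorized by class.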
HepG2 tox: HepG2 cytotoxicity, counter-screen for TGF-b inhibitors; HepG2 CAGA-GFP viability, ATP luminescence, 18 h; Potency, µM (highest dose often 46.1 µM), hits mostly cytotoxic; 410,000 compounds, 0.76% hits
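HepG2 CAGA-GFP cells (1000/well, DMEM with 1% FBS) received compound, then TGF-beta at 500 pg/mL final, and were incubated 18 hours at 37 degrees C. Viability was read by CellTiter-Glo luminescence. Media-only wells were set as complete cell-killing and DMSO as no toxicity.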
HT1080 IDH1KD tx: kills HT-1080 cells with IDH1 knockdown; 360,000 compounds, 2% hits; HT-1080 IDH1 knockdown viability, ATP luminescence, 48 h; Potency, µM (highest dose often 46.1 µM), hits mostly cytotoxic
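Using the IDH1-knockdown HT-1080 line run in the same batch and compound series as the NT line, viability after 48 h at 37 °C was determined by CellTiter-Glo luminescence and expressed as % activity.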
Of the large screens only hits and unclear results are named; the others gave an inactive call; ! = not confirmed by another sample. Calls follow the shape of the dose curve; as a rule, active = well fitted curve in the direction sought with a large enough effect; inconclusive = small, poorly fitted or top-dose-only effect, or another doubt; inactive = no such curve, though single readings can be large; an effect the other way counts as inactive or inconclusive.

CCC(=Nc1ccc(OC)cc1OC)c1c(O)n(C2CCCCC2)c(=O)[nH]c1=O	TDP1 cell CPT inconclusive, TDP1 cell noCPT inconclusive, TGFb inhibitor inconclusive
C[C@@H]1CN([C@H](C)CO)C(=O)CCCn2cc(nn2)CO[C@H]1CN(C)C(=O)Oc1cccc2ccccc12	TGFb inhibitor inconclusive, HepG2 tox 10µM
C=C1C(=O)OC2C1CCC(C)C1(O)C=CC(=O)C21C (configuration not stated)	TDP1 cell CPT 2.6µM, TDP1 cell noCPT 2.3µM, HT1080NT lethal inconclusive, TGFb inhibitor inconclusive, HT1080 IDH1KD tx inconclusive
CCOc1ccc(NS(=O)(=O)c2ccc(Cl)c(N=Nc3c(O)[nH]c(=S)[nH]c3=O)c2)cc1Br	TDP1 cell noCPT inconclusive, TGFb inhibitor inconclusive
COC(=O)C1=C(c2cccc(OC)c2OC)C[C@@H]2CC[C@H]1N2C(=O)N1CCOCC1	none
CC(=O)OC1CCC2(C)C(CC(=O)C3C2CCC2(C)C(OC(C)=O)CCC32)C1 (configuration not stated)	TDP1 cell CPT inconclusive, TDP1 cell noCPT inconclusive
O=C1NC(=O)N(c2ccccc2)C(=O)/C1=C/C=C/c1ccco1	TDP1 cell CPT 4.6µM, TDP1 cell noCPT 4.6µM, HT1080NT lethal 18µM, TGFb inhibitor inconclusive, HT1080 IDH1KD tx inconclusive
CCC(=Nc1ccc2c(c1)CCC2)c1c(O)n(C)c(=O)n(C)c1=O	TDP1 cell CPT 12µM, TDP1 cell noCPT 21µM
CC1CC[C@]2(NC1)OC1CC3C4CC=C5CC(O)CC[C@@]5(C)C4CC[C@]3(C)C1C2C (some centres not stated)	none (no result: HT1080NT lethal, TGFb inhibitor, HepG2 tox, HT1080 IDH1KD tx)
Cc1cccc(N2C(=O)NC(=O)/C(=C\c3cccn3-c3ccc(Cl)cc3)C2=O)c1	TDP1 cell CPT 10µM, TDP1 cell noCPT 21µM, HT1080NT lethal inconclusive, TGFb inhibitor inconclusive, HT1080 IDH1KD tx inconclusive
O=C1NCN(c2ccccc2)C12CCN(C(c1nnnn1C1CCCC1)C1CC1)CC2 (configuration not stated)	TDP1 cell CPT inconclusive, TDP1 cell noCPT inconclusive
CC(=Nc1ccc2c(c1)CCC2)c1c(O)n(C)c(=O)n(C)c1=O	none
CCOC(=O)c1ccc(N=C(CC)c2c(O)n(C)c(=O)n(C)c2=O)cc1	TDP1 cell CPT inconclusive, TDP1 cell noCPT 18µM
COc1cc(C2c3cc4c(cc3CC3COC(=O)C32)OCO4)cc(OC)c1OC (configuration not stated)	TDP1 cell CPT 0.021µM, TDP1 cell noCPT 0.0052µM, HT1080NT lethal 0.37µM, TGFb inhibitor inconclusive, HT1080 IDH1KD tx 0.23µM
COc1cc([C@@H]2c3cc4c(cc3C[C@H]3COC(=O)[C@@H]32)OCO4)cc(OC)c1O	TDP1 cell CPT 0.071µM, TDP1 cell noCPT 0.032µM (no result: HT1080NT lethal, HT1080 IDH1KD tx)
CCOc1cc2[nH]c(=O)n(CCCCC(=O)N3CCN(c4ccccc4)CC3)c(=O)c2cc1OCC	TDP1 cell CPT inconclusive, TDP1 cell noCPT 5.2µM (no result: HT1080NT lethal, HT1080 IDH1KD tx)
COc1ccc(/C=C/C(=O)NC(=S)NCCc2ccc(OC)c(OC)c2)cc1	TDP1 cell CPT inconclusive, TDP1 cell noCPT inconclusive, HT1080NT lethal 11µM, TGFb inhibitor 5.6µM, HepG2 tox 6.3µM, HT1080 IDH1KD tx 10µM
CCCN1C[C@H](C)N([C@H](c2ccc(C(=O)N(CC)CC)cc2)c2cccc(OC)c2)C[C@H]1C	none (no result: HT1080NT lethal, TGFb inhibitor, HepG2 tox, HT1080 IDH1KD tx)
CN1C(=O)/C(=C/C=C/c2ccco2)C(=O)NC1=S	TDP1 cell CPT inconclusive, TDP1 cell noCPT inconclusive, TGFb inhibitor inconclusive
COc1cccc(C2(C#N)CCN(C)CC2)c1	none
CC(C)(C)c1ccc(CSc2cnn(C(C)(C)C)c(=O)c2Cl)cc1	TDP1 cell CPT 0.16µM, TDP1 cell noCPT 0.033µM
COc1ccc(-n2c(/C=C/c3cccc(F)c3)nc3ccccc3c2=O)c(OC)c1	TDP1 cell CPT 13µM, TDP1 cell noCPT inconclusive
Cc1ccc(N2C(=O)CC(=O)NC2=O)cc1	none
CCC(=NCc1ccc(F)cc1)c1c(O)n(C)c(=O)n(C)c1=O	TDP1 cell CPT 23µM, TDP1 cell noCPT 18µM
COc1ccc(-n2c(/C=C/c3cccc(F)c3)nc3ccccc3c2=O)cc1Cl	TDP1 cell CPT 21µM, TDP1 cell noCPT inconclusive, TGFb inhibitor inconclusive (no result: HT1080NT lethal, HT1080 IDH1KD tx)
Oc1ccc2c3c1O[C@H]1[C@@H](O)CC[C@@]4(O)C(C2)N(CC2CCC2)CCC314 (some centres not stated)	none (no result: TGFb inhibitor, HepG2 tox)
